From publication PMC7862700, “An all-to-all approach to the identification of sequence-specific readers for epigenetic DNA modifications on cytosine” come the findings set out here.

Sequence of CRX (O43186 whole entry, the tested form may be a part): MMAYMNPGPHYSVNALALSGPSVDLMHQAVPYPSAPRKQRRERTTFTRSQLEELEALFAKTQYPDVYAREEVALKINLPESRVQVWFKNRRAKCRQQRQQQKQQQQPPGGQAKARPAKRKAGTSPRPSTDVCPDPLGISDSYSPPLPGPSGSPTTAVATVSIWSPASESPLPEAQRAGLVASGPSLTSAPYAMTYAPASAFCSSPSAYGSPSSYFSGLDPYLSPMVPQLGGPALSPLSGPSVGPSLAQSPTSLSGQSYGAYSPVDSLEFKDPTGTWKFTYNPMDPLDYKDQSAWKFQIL

One assay addresses CRX (Homo sapiens, UniProt O43186 1-299). The assay is described as follows: DAPPL (digital affinity profiling via proximity ligation, sequencing); 10 mM Tris-HCl pH 7.5, 50 mM NaCl, 1 mM DTT, 4% glycerol, room temperature, 30 min; GST-TFs on glutathione beads, 16-mer random dsDNA library, 0.1% formaldehyde crosslink after washing; high values mean tight binding. As to conditions: protein: recombinant; tags: N-terminal GST; dsDNA, one strand shown. In a few lines:
(§1)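 Human transcription factors fused to GST were expressed in yeast, captured on glutathione beads, given DNA barcodes and pooled with a GST-only negative control. Pools were incubated with 200 nmole of a 16-mer random double-stranded DNA library in Tris/NaCl/DTT/glycerol buffer at room temperature for 30 min. They were then washed, crosslinked with 0.1% formaldehyde, proximity-ligated (BsaI/T4 ligase, 1 h, 37 °C), PCR-amplified and sequenced on an Illumina NextSeq500. Binding signal is each 6-mer's read frequency for a factor divided by its frequency for the GST control.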
Take TAAGTG: the binding signal is 1.14 fold enrichment (6-mer frequency, TF over GST control).
GCATAA: the binding signal is 1.15 fold enrichment (6-mer frequency, TF over GST control).
Regarding GGGGAT, the binding signal was 1.21 fold enrichment (6-mer frequency, TF over GST control).
For the sequence CCAAAG, the binding signal was 1.05 fold enrichment (6-mer frequency, TF over GST control).
For AAGCCG, the binding signal was 1.42 fold enrichment (6-mer frequency, TF over GST control).
Same read-out and setting: the figure for ATTGGA is 1.03 fold enrichment (6-mer frequency, TF over GST control).
On the same count and under the same terms, as for GCGGAT, the figure is 1.2 fold enrichment (6-mer frequency, TF over GST control); as for AGTCTT, 1.02 fold enrichment (6-mer frequency, TF over GST control); as for GGGATA, 1.04 fold enrichment (6-mer frequency, TF over GST control).
Still for that read-out and setting: as for GTTTAG, the figure is 1 fold enrichment (6-mer frequency, TF over GST control).
As to AGCCGA, the binding signal is 1.08 fold enrichment (6-mer frequency, TF over GST control).
The same measure, in the same setting: as for GATTGG, the figure is 1.01 fold enrichment (6-mer frequency, TF over GST control); as for AGGATA, 1.14 fold enrichment (6-mer frequency, TF over GST control).
Turning to GGATTG, the binding signal is 1.12 fold enrichment (6-mer frequency, TF over GST control).
For the sequence GATCAG, the binding signal was 1.08 fold enrichment (6-mer frequency, TF over GST control).
For TAAGGA, the binding signal was 1.22 fold enrichment (6-mer frequency, TF over GST control).

For another assay, the target named is T1, ERF (Homo sapiens, UniProt P50548 1-548).
T1 sequence: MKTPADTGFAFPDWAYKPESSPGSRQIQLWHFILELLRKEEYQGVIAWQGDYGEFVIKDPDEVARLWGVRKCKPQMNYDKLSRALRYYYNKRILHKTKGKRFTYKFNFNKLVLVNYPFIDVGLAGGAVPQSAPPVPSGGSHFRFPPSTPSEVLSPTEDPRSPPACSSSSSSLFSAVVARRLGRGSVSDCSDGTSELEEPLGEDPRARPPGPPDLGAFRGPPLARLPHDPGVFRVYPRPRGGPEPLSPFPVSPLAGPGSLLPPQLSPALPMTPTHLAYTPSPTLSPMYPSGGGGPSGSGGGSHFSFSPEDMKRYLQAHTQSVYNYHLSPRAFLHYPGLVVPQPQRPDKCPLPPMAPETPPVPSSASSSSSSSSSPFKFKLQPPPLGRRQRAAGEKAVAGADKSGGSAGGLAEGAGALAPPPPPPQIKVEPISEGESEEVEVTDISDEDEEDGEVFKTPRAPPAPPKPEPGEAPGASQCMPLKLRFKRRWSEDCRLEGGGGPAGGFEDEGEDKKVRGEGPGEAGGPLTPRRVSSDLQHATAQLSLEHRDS
Described as above. The conditions noted are these: protein: recombinant; tags: N-terminal GST; dsDNA, one strand shown. In a few lines:
as §1
GAAAGG: the binding signal is 1 fold enrichment (6-mer frequency, TF over GST control).
As to TACGGG, the binding signal is 1.08 fold enrichment (6-mer frequency, TF over GST control).
The same measure, in the same setting: as for AGTCTT, the figure is 1.01 fold enrichment (6-mer frequency, TF over GST control); as for TGTCGC, 1.04 fold enrichment (6-mer frequency, TF over GST control).

A further assay addresses T2, SPDEF (Homo sapiens, UniProt O95238 1-335).
T2 sequence: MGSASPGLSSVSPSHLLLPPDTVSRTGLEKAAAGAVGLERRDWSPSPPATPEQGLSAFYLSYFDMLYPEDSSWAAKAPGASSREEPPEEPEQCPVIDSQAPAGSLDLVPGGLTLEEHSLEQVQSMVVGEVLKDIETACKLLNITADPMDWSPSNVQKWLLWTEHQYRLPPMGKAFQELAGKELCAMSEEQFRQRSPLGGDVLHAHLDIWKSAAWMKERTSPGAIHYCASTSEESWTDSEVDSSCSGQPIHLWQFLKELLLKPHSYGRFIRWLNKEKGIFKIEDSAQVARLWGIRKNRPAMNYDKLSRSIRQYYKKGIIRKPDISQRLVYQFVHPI
Described as above. As to conditions: protein: recombinant; tags: N-terminal GST; dsDNA, one strand shown. The gist of the method:
as §1
As for GGATGA, the binding signal is 1.11 fold enrichment (6-mer frequency, TF over GST control).
Regarding GCGGAT, the binding signal is 1.25 fold enrichment (6-mer frequency, TF over GST control).
As for ACCGGT, the binding signal is 1.02 fold enrichment (6-mer frequency, TF over GST control).
Take AGGATA: the binding signal is 1.31 fold enrichment (6-mer frequency, TF over GST control).
Turning to CGCGGA, the binding signal is 1.03 fold enrichment (6-mer frequency, TF over GST control).
Same read-out and setting: the figure for GGTTGT is 1.03 fold enrichment (6-mer frequency, TF over GST control).

In a further assay the target is T3, ETV7 (Homo sapiens, UniProt Q9Y603 1-341).
T3 sequence: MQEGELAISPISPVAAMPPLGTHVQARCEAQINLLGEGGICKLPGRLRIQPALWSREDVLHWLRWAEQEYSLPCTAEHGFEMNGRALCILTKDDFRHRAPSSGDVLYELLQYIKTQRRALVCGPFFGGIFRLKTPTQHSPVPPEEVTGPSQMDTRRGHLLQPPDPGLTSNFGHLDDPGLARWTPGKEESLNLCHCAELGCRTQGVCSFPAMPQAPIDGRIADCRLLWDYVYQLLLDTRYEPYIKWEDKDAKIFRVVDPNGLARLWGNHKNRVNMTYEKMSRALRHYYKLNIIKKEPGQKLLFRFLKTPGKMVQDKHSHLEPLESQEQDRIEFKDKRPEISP
The description is as above. The conditions noted are these: protein: recombinant; tags: N-terminal GST; dsDNA, one strand shown. In a few lines:
as §1
Take GGATGA: the binding signal is 1.06 fold enrichment (6-mer frequency, TF over GST control).
Take GAAAGG: the binding signal is 1.02 fold enrichment (6-mer frequency, TF over GST control).
As for AAGCCG, the binding signal was 1.05 fold enrichment (6-mer frequency, TF over GST control).

A further assay addresses T4, ELF5 (Homo sapiens, UniProt Q9UKW6-2 1-255).
T4 sequence: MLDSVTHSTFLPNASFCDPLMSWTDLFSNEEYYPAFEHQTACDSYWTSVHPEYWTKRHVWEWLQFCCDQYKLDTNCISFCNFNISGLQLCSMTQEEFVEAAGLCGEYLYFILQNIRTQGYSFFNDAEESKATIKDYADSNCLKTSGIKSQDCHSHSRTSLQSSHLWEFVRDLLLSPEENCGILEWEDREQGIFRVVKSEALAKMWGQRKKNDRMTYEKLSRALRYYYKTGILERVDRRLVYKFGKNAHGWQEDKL
The description is as above. As to conditions: protein: recombinant; tags: N-terminal GST; dsDNA, one strand shown. The gist of the method: as §1
As for GGATGA, the binding signal was 1.11 fold enrichment (6-mer frequency, TF over GST control).
The same measure, in the same setting: as for AGTCTT, the figure is 1.08 fold enrichment (6-mer frequency, TF over GST control).
Same read-out and setting: the figure for ACAAGG is 1.14 fold enrichment (6-mer frequency, TF over GST control); for AGGATA it is 1.17 fold enrichment (6-mer frequency, TF over GST control).
For CGCGGA, the binding signal was 1.03 fold enrichment (6-mer frequency, TF over GST control).
Regarding TAAGGA, the binding signal is 1.32 fold enrichment (6-mer frequency, TF over GST control).
Same read-out and setting: as for TGTCGC, the figure is 1.04 fold enrichment (6-mer frequency, TF over GST control).

The next assay concerns the target T5, ETV3 (Homo sapiens, UniProt P41162-2 1-143).
T5 sequence: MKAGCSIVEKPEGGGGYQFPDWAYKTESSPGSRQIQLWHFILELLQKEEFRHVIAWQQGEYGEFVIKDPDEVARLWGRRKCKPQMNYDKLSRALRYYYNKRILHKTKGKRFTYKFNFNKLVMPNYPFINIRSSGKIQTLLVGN
The assay is described as above. As to conditions: protein: recombinant; tags: N-terminal GST; dsDNA, one strand shown. In a few lines: as §1
For GGATGA, the binding signal was 1.03 fold enrichment (6-mer frequency, TF over GST control).
Take AGGATA: the binding signal was 1.06 fold enrichment (6-mer frequency, TF over GST control).
Still for that read-out and setting: the figure for CGCGGA is 1.01 fold enrichment (6-mer frequency, TF over GST control); for CAACAG it is 1.02 fold enrichment (6-mer frequency, TF over GST control).
